Furin inhibitor: human furin inhibitors, primary screen, biochemical, fluorescence intensity; P09958; purified furin, fluorogenic substrate cleavage; inhibition, % at 20 µM or 30 µM; actives 0.061% (n = 220,000); AID 463115, 2010; in the data active means inhibition above about 25%
EP2 modulator: EP2 receptor modulators, cAMP readout, primary screen, cell-based, HTRF cAMP, PGE2 stimulation; EP2-expressing cells, cAMP HTRF FRET, PGE2 co-stimulation; induction, % at 25 µM; actives 0.83% (n = 260,000); AID 940, 2007; Prostaglandin E2 receptor EP2 subtype (Homo sapiens), P43116;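 active means compounds whose cAMP rise, as percent of the full-agonist control response, exceeds 60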;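 further: rat C6 glioma line stably carrying human EP2 under a CMV promoter; the protocol text gives 20 µM as final concentration; 100% = response of wells given 1 µM PGE2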
Target sequence (P43116 whole entry, looked up): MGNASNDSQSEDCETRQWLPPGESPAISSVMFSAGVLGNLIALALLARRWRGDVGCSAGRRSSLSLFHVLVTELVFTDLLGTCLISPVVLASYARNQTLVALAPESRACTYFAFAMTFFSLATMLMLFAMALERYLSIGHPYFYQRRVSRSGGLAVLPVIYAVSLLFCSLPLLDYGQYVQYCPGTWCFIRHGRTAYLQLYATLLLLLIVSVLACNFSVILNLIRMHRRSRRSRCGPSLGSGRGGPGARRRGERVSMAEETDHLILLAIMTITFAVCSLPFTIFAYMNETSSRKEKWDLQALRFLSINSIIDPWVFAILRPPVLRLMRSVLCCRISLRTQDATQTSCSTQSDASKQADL
HSV augment: enhancers of HSV replication in host cells, fold increase, host cell viability | HSV replication augmentation in cells | maximum fold increase | actives 0.005% (n = 220,000); in the data active means maximum fold increase above about 1.5; tested in PC3 cells
Wee1 degr inh: Wee1 degradation inhibitors, primary screen, cell-based, HeLa, Wee1K328M-luciferase, luminescence | actives 1.2% (n = 220,000) | AID 1321, 2008 | HeLa Luc-Wee1K328M stability; 100% = proteasome inhibitor MG132 effect | reporter increase, % at 5 µM | Wee1-like protein kinase (Homo sapiens), P30291;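 active means activation above the mean of all tested compounds plus 3 SD, set per screening run, cut at about 8.8% in these data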;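 further: cells exposed to compound for 20 h before luminescence read; 0% = DMSO alone and 100% = MG132 at 30 µM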
p47phox inh: p47phox/p22phox peptide binding inhibitors, primary screen, biochemical, uHTS, NADPH oxidase regulatory subunit. actives 0.53% (n = 220,000). AID 1274, 2008. fluorescence polarization, 2 h. inhibition, % at 24.7 µM;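 active means inhibition above about 30%, limit read from the data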;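 further: 0% = p47phox with labelled peptide and 100% = labelled peptide alone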
PGE2 EP2 inh: human EP2 receptor antagonists, primary screen, TR-FRET cAMP, C6 glioma cells; actives 0.52% (n = 260,000); C6 glioma cells expressing human EP2; cells stimulated with saturating PGE2; inhibition, % at 25 µM; AID 1422, 2008;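 active means percent inhibition above 40 after rounding to a whole number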;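 further: rat C6 glioma host cells with rolipram phosphodiesterase inhibitor present; the protocol text gives 20 µM as final concentration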
Active calls of the source: *; i = inactive; nt = not tested or not shown; + = active, no number; ! = a repeat was not active. An excerpt weighted towards active compounds, which were near 2.8% of everything screened.

SMILES	Furin inhibitor	EP2 modulator	HSV augment	Wee1 degr inh	p47phox inh	PGE2 EP2 inh
COc1ccc(C2CC(C(F)(F)F)n3ncc(C(=O)O)c3N2)cc1OC (centres undefined)	-23	2	i	-1	1	13
CS(=O)(=O)c1cnc2ncnn2c1C1CCCN(C(=O)c2cc(F)cc(F)c2)C1 (centres undefined)	nt	-3	nt	nt	nt	nt
CCc1c(C)nc2cc(-c3ccc(OC)c(OC)c3)nn2c1NCCCO	nt	-56	nt	nt	nt	10
CCOC(=O)C1=C(C)N(c2ccc(OC)cc2)C(=O)/C1=C\c1ccc(O)c(OCC)c1	-6	31	i	1	-11	41*
CN(C)CCCNS(=O)(=O)c1ccc2c(c1)NC(=O)C(C)(C)O2	nt	-30	nt	nt	nt	7
Cn1c(SCC(N)=O)nc2sc3c(c2c1=O)CCCC3	nt	-61	nt	nt	nt	8
CN(C)c1ccc(/C=C(\C#N)c2ccccc2)cc1	-9	28	i	16*	-13	9
CCn1c2cc(C)sc2c2cnn(CC(=O)NCc3ccc4c(c3)OCO4)c(=O)c21	nt	24	nt	nt	nt	nt
COc1ccc(-c2nc3cnccn3c2NCCc2ccccc2)cc1OC	nt	-46	nt	nt	nt	11
O=C(NCCCN1CCCCCC1)C1CC(=O)N(CCc2ccccc2)C1 (centres undefined)	-20	27	i	4	55*	19
Cc1ccccc1CSc1ncnc2ccccc12	-28	62*	i	-3	-11	13
N#Cc1ccc(N/N=C/c2cn(-c3ccccc3)nc2-c2ccccc2)c([N+](=O)[O-])c1	-4	-7	i	2	51*	5
CC(C)C1=C[C@@]23CC[C@@H]4[C@](C)(CCC[C@@]4(C)C(=O)O)[C@@H]2C[C@@H]1[C@H](C(=O)O)[C@@H]3C(=O)O	nt	5	nt	nt	nt	50*
O=C(NC(=S)Nc1ccc(S(=O)(=O)Nc2nccs2)cc1)c1ccccc1	-1	-101	i	-1	-11	8
Cc1cccc(CSc2cn(CC(=O)N3CCOCC3)c3ccccc23)c1	-22	-2	i	2	-7	9
CCCc1ncc(CN2CCc3cc(OC)c(OC)cc3C2c2ccccc2)cn1 (centres undefined)	nt	-10	nt	nt	nt	1
Cc1ccc(NC(=O)Cn2c(O)c(N=NC(=O)c3cc4ccccc4cc3O)c3ccccc32)cc1	6	-9	i	-1	58*	5
COc1ccc(OC)c(Nc2nc(=O)c3cccnc3s2)c1	-12	-34	i	6	60*	7
Cc1oc(-c2ccc(F)cc2)nc1C(=O)Nc1cnn(Cc2ccc(F)cc2)c1	nt	-88	nt	nt	nt	8
CCOC(=O)c1c(-c2ccccc2)csc1NC(=O)COC	nt	80*	nt	nt	nt	7
c1ccc(-c2cn(-c3ccccc3)c3ncnc(NCCCN4CCOCC4)c23)cc1	-33	-15	i	7	0	6
S=C1SCN(C2CCCCCCCCCCC2)CN1C1CCCCCCCCCCC1	nt	12	nt	nt	nt	41*
CN(NC1CC(=O)N(c2ccccc2)C1=O)c1ccccc1 (centres undefined)	-9	12	i	11*	-8	4
O=C(c1ccco1)N(Cc1ccco1)c1nc(-c2ccccc2)cs1	nt	78*	nt	nt	nt	10
CCCn1nc(C)c(CN2CCn3cccc3C2C(C)C)c1C (centres undefined)	nt	30	nt	nt	nt	9
SMILES	Furin inhibitor	EP2 modulator	HSV augment	Wee1 degr inh	p47phox inh	PGE2 EP2 inh
CCOC(=O)C1=C(C)OC(N)=C(C#N)C1c1ccc(OC)c(OC)c1OC (centres undefined)	nt	5	nt	nt	nt	11
Cc1cc2cc(CNC(=S)NC3CCCCC3)ccc2[nH]1	-20	-15	i	9.9*	-6	6
C/C(Cl)=C/Cn1c(NCc2ccccc2)nc2c1c(=O)n(C)c(=O)n2C	nt	6	nt	nt	nt	12
CC1(C)CC(=O)C2=C(C1)OC1=C(C(=O)CC(C)(C)C1)C2c1ccc(O)cc1O	-22	-39	i	-1	8	98*
COC(=O)c1cc(NS(=O)(=O)c2ccc(C)c3ccccc23)ccc1N1CCOCC1	-4	-6	i	9.0*	-15	7
CCN(CC)S(=O)(=O)c1cccc(C(=O)N/N=C2\CC(=O)CC(C)(C)C2)c1	-27	-13	i	9.5*	nt	5
CCN(Cc1ccccc1)Cc1nc(CCc2ccccc2)no1	-11	-8	i	-3	8	5
N#CCCSc1nc(N2CCOCC2)c2c(c1C#N)CCCC2	-6	27	i	-1	-8	8
S=C(Nc1ccccc1)N1CCN(Cc2ccccc2)CC1	-9	-13	i	3	15	5
O=C(Nc1nnc(-c2ccccc2Cl)o1)c1ccco1	-13	-4	i	-1	5	8
Oc1ccc(-c2nc3cnccn3c2NC2CCCCC2)cc1O	nt	-53	nt	nt	nt	nt
CCC(C)(C)n1nnnc1C(c1cc2cc(C)cc(C)c2[nH]c1=O)N1CCCC(C)C1 (centres undefined)	nt	86*	nt	nt	nt	10
Cc1ccc(S(=O)(=O)c2c(C)cc(C)nc2Oc2cccc(C(F)(F)F)c2)cc1	-4	64*	i	2	-13	13
Cn1c(=O)c2c(nc(N/N=C/c3ccccc3C(=O)O)n2C)n(C)c1=O	nt	17	nt	nt	nt	44*
Cc1cccc(N2CC(C(=O)OCC(=O)c3ccc(OC(=O)c4cccs4)cc3)CC2=O)c1C (centres undefined)	-6	-21	i	-1	-15	120*
Cc1ccc(-c2nc(C(Cl)Cl)c3ccccc3n2)cc1	-31	61*	i	-3	-7	10
Cc1ccc2nc(C(O)C(O)c3nc4ccc(C)cc4[nH]3)[nH]c2c1 (centres undefined)	-13	-2	i	-1	-4	3
C[C@@H]1OC(O[C@H]2[C@H](OC(=O)[C@]34CCC(C)(C)CC3C3=CCC5[C@@]6(C)CC[C@H](OC7O[C@@H](C)[C@H](O[C@@H]8OC[C@@H](O)[C@H](O)[C@H]8O)[C@@H](O)[C@H]7O)C(C)(C)C6CC[C@@]5(C)[C@]3(C)CC4O)OC[C@H](O)[C@H]2O)[C@H](O)[C@H](O)[C@H]1O[C@@H]1O[C@H](CO)[C@@H](O)[C@H](O)[C@H]1O (some centres undefined)	nt	-25	nt	nt	nt	108*
O=C1C2CCCN2C(c2cccs2)N1c1ccc(F)cc1 (centres undefined)	-13	15	i	-1	-6	8
COc1cc(/C=C/C(=O)NC(C)CCc2ccccc2)cc(OC)c1OC (centres undefined)	-4	-71	nt	11*	0	16
COC(=O)C1=NN(c2ccc(C)cc2)C2(S1)SC(C(C)=O)=C(C)N2c1ccccc1 (centres undefined)	-1	63*	i	1	6	7
O=C(O)c1ccccc1-c1ccccc1C(=O)Nc1ccc2c(c1)[nH]c(=O)c1ccccc12	-10	7	i	0	-70	46*!
COc1ccc(S(=O)(=O)O/N=C2\CCCc3ccccc32)cc1	-13	6	nt	1	42*	nt
COC(=O)c1ccc(OCC(=O)c2ccc(O)cc2O)cc1	-2	-7	i	-2	-7	1
Cc1ccc(F)cc1NC(=O)CCC(=O)c1cccs1	-6	-7	i	0	-2	7
